Test results from the supplement of paper PMC11732987, “Enantioselective OTUD7B fragment discovery through chemoproteomics screening and high-throughput optimisation” (Communications Chemistry, 2025).
Unmarked numbers belong to inactive results.

What was measured:
Experiment in all cases: log2 ratio of Biotin-Ahx-Ub-VS probe labelling (fragment/DMSO); higher = less target engagement (more negative = stronger competition), active = hit call of the paper (q ≤ 0.05, log2 ratio ≤ -1)
Settings in all cases: compound concentration: 200 uM; treatment time: 3 h
USP19 = molecular target: T1, USP19 (UniProt O94966)
T1 sequence (whole entry): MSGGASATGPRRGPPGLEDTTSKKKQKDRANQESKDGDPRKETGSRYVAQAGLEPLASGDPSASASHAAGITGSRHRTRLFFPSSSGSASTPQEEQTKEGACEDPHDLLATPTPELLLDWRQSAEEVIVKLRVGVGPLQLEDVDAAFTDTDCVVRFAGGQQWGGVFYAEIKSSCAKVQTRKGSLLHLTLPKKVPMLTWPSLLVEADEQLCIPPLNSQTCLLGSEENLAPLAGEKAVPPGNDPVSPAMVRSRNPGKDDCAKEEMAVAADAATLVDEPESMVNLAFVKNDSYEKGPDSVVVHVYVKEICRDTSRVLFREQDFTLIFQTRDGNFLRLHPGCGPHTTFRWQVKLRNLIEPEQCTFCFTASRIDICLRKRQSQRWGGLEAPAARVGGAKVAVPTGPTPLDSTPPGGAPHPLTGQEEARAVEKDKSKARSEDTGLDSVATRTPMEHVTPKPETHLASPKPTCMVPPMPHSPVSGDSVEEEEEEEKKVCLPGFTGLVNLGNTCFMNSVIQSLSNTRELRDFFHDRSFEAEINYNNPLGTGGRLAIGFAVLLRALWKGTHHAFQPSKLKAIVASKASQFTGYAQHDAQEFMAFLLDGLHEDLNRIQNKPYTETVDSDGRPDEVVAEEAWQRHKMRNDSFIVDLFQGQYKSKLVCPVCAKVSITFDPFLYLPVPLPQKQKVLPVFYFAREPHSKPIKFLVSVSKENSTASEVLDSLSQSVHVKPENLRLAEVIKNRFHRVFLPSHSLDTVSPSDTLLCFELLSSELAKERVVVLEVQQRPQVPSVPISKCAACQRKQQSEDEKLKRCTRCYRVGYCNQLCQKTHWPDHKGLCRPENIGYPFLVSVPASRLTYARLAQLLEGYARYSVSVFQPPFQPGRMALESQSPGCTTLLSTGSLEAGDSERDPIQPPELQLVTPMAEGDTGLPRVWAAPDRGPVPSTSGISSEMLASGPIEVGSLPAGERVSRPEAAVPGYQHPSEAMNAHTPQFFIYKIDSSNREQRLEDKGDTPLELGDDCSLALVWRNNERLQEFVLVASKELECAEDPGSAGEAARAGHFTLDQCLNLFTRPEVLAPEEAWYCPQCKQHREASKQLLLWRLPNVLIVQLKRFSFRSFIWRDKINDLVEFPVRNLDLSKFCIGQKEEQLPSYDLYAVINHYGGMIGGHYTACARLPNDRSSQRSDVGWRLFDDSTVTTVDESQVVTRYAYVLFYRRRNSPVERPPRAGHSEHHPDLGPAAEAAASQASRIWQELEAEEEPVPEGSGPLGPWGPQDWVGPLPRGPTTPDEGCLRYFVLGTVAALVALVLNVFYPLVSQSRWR
Method in brief: (§1)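 HEK293T lysate, 495 µg per sample in Tris/CHAPS/IGEPAL buffer with protease inhibitors, was treated in triplicate with fragment at 200 µM or vehicle for 3 h and then with Biotin-Ahx-Ub-VS at 0.5 µM final for 1 h. Labelled DUBs were NeutrAvidin-enriched, digested with LysC and trypsin, and run by diaPASEF LC-MS/MS. Spectronaut label-free quantities were global-median-normalised, and values are average log2 fragment/vehicle ratios by unpaired t-test on proteins with ≥2 unique peptides.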

USP22 = molecular target: T2, USP22 (UniProt Q9UPT9)
T2 sequence (whole entry): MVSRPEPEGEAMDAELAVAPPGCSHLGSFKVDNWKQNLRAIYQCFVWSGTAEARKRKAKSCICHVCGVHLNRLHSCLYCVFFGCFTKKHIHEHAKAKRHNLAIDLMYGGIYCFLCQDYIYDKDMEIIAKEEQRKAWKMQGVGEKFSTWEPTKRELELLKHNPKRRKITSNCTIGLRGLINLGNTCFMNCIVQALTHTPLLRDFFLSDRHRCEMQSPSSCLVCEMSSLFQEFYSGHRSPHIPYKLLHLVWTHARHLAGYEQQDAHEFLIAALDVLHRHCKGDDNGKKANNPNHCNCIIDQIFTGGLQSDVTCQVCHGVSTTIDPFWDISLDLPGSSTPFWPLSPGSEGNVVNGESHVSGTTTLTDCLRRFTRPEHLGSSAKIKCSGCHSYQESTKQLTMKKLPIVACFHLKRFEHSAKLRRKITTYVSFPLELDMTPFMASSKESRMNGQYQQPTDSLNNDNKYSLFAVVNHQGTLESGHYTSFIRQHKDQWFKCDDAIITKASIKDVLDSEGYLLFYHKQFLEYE
Method in brief: as §1

USP24 = USP24 (UniProt Q9UPU5)
Method in brief: as §1

USP25 = molecular target: T3, USP25 (UniProt Q9UHP3)
T3 sequence (whole entry): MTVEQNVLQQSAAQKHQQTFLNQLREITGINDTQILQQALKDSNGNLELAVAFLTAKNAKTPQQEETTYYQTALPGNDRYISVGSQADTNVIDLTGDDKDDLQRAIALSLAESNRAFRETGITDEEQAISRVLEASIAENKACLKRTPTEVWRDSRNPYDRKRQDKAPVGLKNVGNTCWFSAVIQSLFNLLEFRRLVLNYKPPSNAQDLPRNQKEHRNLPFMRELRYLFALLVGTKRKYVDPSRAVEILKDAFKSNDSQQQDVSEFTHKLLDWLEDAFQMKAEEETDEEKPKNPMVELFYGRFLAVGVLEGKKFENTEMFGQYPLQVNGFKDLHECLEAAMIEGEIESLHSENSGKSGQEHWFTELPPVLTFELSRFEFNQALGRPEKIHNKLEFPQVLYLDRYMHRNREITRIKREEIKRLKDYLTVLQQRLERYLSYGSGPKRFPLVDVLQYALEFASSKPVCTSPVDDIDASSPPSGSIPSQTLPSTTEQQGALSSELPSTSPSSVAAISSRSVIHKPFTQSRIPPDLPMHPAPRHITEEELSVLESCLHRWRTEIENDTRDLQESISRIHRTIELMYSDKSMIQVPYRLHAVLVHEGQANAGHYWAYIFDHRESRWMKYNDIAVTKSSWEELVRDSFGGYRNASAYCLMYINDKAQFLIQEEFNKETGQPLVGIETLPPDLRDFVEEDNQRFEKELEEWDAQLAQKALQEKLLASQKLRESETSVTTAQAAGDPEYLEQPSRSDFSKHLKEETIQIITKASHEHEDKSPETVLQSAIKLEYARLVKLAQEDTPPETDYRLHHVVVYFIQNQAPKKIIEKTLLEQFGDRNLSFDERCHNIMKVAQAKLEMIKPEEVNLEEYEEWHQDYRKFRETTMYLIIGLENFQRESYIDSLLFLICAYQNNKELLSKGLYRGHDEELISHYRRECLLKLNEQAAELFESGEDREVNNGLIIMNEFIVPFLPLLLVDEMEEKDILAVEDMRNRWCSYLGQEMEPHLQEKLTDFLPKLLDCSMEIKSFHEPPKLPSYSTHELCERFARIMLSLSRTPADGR
Method in brief: as §1

USP28 = molecular target: T4, USP28 (UniProt Q96RU2)
T4 sequence (whole entry): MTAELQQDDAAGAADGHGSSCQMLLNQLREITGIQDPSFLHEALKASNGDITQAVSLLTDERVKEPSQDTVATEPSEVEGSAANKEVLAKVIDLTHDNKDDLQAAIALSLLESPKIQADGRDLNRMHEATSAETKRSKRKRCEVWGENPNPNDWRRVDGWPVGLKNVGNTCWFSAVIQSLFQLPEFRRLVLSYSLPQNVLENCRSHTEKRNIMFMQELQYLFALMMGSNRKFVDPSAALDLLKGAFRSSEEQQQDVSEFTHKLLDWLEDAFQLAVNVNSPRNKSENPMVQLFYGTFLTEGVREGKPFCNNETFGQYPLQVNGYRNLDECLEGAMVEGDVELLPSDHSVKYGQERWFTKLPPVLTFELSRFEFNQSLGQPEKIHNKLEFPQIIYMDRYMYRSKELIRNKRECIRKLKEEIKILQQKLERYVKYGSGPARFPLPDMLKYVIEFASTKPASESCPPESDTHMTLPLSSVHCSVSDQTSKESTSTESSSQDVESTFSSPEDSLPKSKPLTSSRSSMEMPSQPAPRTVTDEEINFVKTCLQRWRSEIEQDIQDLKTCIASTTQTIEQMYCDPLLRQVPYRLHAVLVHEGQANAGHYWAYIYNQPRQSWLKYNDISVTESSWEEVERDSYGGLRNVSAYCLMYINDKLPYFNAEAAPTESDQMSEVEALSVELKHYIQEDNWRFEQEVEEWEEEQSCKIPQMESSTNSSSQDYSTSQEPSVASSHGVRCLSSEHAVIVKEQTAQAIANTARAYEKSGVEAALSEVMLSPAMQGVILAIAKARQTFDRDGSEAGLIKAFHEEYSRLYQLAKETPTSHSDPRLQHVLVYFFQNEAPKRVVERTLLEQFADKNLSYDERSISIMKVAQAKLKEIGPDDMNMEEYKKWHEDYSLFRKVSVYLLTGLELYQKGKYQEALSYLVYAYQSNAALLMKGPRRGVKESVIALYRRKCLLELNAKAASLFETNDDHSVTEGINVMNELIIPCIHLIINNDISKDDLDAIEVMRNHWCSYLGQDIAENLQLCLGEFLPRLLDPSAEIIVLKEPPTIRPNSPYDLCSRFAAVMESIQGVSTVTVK
Method in brief: as §1

USP24, sequence (Q9UPU5 whole entry): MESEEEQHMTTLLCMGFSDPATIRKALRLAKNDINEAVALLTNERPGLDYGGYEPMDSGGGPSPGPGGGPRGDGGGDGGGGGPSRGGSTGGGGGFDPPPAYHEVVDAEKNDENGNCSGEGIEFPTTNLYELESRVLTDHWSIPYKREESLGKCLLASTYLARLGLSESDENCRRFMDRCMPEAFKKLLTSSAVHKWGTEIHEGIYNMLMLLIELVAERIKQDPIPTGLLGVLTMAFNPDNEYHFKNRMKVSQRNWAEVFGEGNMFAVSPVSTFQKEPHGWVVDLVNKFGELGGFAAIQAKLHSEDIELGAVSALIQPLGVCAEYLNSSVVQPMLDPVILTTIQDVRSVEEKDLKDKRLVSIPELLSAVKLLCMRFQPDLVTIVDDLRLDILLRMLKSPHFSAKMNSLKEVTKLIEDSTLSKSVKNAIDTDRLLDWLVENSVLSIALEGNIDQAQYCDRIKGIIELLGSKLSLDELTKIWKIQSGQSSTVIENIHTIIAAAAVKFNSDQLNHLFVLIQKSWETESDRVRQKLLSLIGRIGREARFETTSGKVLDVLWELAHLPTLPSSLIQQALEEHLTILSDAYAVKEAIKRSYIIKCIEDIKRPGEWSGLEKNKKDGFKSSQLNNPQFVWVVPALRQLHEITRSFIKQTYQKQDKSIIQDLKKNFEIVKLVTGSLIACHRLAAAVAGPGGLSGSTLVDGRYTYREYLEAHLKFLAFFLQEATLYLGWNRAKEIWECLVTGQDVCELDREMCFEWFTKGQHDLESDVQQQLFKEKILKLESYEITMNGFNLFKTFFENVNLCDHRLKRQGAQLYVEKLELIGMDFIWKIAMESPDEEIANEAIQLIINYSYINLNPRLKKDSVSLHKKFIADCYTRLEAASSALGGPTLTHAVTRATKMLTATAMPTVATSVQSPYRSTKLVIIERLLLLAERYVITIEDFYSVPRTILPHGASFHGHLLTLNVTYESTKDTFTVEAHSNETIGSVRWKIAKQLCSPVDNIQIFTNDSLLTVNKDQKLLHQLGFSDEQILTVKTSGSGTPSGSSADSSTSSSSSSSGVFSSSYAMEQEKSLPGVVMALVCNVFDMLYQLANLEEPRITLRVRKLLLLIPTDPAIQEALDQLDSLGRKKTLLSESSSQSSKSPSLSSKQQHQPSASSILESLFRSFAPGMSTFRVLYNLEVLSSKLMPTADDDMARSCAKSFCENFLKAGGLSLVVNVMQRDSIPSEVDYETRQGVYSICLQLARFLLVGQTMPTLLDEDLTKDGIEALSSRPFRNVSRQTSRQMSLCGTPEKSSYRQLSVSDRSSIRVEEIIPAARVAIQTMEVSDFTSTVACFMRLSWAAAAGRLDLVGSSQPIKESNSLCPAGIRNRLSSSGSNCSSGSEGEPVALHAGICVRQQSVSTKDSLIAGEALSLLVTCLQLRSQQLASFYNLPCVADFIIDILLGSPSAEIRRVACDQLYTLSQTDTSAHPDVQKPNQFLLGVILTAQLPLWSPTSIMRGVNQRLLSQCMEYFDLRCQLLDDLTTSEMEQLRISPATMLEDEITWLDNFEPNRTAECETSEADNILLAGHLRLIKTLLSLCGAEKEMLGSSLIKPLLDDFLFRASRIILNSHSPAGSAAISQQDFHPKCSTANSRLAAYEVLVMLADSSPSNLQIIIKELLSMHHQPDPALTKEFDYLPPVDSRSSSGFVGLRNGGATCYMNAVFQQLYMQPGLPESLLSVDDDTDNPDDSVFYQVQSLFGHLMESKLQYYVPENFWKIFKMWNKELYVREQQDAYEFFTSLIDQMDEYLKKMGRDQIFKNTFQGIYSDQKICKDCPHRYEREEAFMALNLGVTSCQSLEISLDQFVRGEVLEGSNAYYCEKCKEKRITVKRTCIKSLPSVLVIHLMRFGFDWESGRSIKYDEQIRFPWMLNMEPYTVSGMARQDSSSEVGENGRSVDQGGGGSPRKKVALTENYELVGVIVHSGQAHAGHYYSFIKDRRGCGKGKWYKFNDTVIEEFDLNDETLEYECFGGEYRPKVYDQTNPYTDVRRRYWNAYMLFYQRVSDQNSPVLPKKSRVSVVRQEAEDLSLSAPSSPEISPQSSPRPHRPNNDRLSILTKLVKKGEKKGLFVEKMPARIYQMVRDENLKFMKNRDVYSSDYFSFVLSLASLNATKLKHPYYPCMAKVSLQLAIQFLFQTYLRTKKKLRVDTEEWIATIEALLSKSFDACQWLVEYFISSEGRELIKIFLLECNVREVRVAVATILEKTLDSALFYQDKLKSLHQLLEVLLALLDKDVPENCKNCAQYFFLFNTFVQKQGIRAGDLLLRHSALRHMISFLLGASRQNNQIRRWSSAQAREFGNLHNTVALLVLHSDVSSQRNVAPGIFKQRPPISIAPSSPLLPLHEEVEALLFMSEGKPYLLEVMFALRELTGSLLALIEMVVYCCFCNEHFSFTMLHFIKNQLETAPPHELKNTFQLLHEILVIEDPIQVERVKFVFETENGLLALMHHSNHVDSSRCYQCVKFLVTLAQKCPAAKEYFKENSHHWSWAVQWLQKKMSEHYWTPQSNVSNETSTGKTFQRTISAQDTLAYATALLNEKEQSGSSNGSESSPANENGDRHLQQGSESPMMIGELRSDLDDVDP

Cc1cc(NC(=O)CCl)n(-c2ccccc2)n1
log2 ratio of Biotin-Ahx-Ub-VS probe labelling (USP19): -0.106
log2 ratio of Biotin-Ahx-Ub-VS probe labelling (USP22): 0.086
log2 ratio of Biotin-Ahx-Ub-VS probe labelling (USP24): -0.201
log2 ratio of Biotin-Ahx-Ub-VS probe labelling (USP25): -0.721
log2 ratio of Biotin-Ahx-Ub-VS probe labelling (USP28): -1.03 (active)
